This passage reports binding signal results from paper PMC11006913.

Substitutions are numbered along the chain they refer to.

Among the targets are CRX (Homo sapiens, UniProt O43186 26-111, R41L); PRRX1 (Homo sapiens, UniProt P54821 80-166, F113S); HOXC9 (Homo sapiens, UniProt P31274 178-260, R222W).
What all share (experiment): PBM; 200 nM protein, PBS
Holding throughout (conditions): dsDNA, one strand shown

Another test addresses T1, NKX2-4 (Homo sapiens, UniProt Q9H2Z4 175-261, T231S).
T1 sequence: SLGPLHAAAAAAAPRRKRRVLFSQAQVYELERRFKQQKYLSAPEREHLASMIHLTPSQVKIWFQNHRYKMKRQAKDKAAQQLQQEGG

For test [1], the target named is HOXA7 (Homo sapiens, UniProt P31268 116-202).
HOXA7 (Homo sapiens, UniProt P31268 116-202), sequence (P31268 116-202): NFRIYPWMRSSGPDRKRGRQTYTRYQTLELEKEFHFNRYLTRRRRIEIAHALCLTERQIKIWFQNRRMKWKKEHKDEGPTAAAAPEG
Test [2] addresses HOXA7 (Homo sapiens, UniProt P31268 116-202, W177C).
Test [3] has as its target T2, NKX2-6 (Homo sapiens, UniProt A6NCS4 118-204, R150C).
T2 sequence: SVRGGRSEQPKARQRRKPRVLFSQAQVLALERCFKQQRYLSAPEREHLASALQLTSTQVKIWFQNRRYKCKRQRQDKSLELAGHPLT

Test [4] addresses T3, NKX2-6 (Homo sapiens, UniProt A6NCS4 118-204, F151L).
T3 sequence: T2 sequence with C33R, F34L

For test [5], the target named is NKX3-2 (Homo sapiens, UniProt P78367 192-278, P234S).
NKX3-2 (Homo sapiens, UniProt P78367 192-278, P234S), sequence (P78367 192-278 P234S): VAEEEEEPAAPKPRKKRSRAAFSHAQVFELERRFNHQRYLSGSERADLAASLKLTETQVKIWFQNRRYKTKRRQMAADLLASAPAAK
Test [6] deals with NKX3-2 (Homo sapiens, UniProt P78367 192-278).
NKX3-2 (Homo sapiens, UniProt P78367 192-278), sequence (P78367 192-278): as the sequence (P78367 192-278 P234S) above, with S43P counted along it
The target of test [7] is HOXC10 (Homo sapiens, UniProt Q9NYD6 254-340).
HOXC10 (Homo sapiens, UniProt Q9NYD6 254-340), sequence (Q9NYD6 254-340): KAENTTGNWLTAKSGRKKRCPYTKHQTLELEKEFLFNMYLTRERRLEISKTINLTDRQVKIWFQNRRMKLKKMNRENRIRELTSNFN
Test [8] has as its target T4, PAX4 (Homo sapiens, UniProt O43316 9-242, R200K).
T4 sequence: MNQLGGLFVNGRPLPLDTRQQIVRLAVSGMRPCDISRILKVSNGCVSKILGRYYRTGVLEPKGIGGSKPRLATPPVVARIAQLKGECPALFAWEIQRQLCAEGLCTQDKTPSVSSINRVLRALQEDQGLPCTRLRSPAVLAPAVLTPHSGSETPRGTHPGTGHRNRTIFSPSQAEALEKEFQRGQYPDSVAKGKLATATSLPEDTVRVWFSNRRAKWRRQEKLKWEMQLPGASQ

Test [9] has as its target T5, PAX4 (Homo sapiens, UniProt O43316 9-242, R227W).
T5 sequence: T4 sequence with K192R, R219W

The target of test [10] is ALX4 (Homo sapiens, UniProt Q9H161 200-286).
ALX4 (Homo sapiens, UniProt Q9H161 200-286), sequence (Q9H161 200-286): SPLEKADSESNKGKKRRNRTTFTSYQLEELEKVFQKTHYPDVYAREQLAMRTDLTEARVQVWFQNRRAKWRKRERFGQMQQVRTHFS
In test [11] the target is ALX4 (Homo sapiens, UniProt Q9H161 200-286, Q225E).
ALX4 (Homo sapiens, UniProt Q9H161 200-286, Q225E), sequence (Q9H161 200-286 Q225E): as the sequence (Q9H161 200-286) above, with Q26E counted along it
Test [12] addresses HOXC10 (Homo sapiens, UniProt Q9NYD6 254-340, K271E).
The target in test [13] is HOXA2 (Homo sapiens, UniProt O43364 129-215, R185T).
HOXA2 (Homo sapiens, UniProt O43364 129-215, R185T), sequence (O43364 129-215 R185T): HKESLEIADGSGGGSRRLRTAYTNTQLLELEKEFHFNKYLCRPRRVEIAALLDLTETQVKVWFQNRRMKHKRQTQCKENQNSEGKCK
In test [14] the target is HOXA2 (Homo sapiens, UniProt O43364 129-215, R185K).
HOXA2 (Homo sapiens, UniProt O43364 129-215, R185K), sequence (O43364 129-215 R185K): as the sequence (O43364 129-215 R185T) above, with T57K counted along it
Test [15] has as its target PROP1 (Homo sapiens, UniProt O75360 56-141).
The target in test [16] is PROP1 (Homo sapiens, UniProt O75360 56-141, R99H).
PROP1 (Homo sapiens, UniProt O75360 56-141, R99H), sequence (O75360 56-141 R99H): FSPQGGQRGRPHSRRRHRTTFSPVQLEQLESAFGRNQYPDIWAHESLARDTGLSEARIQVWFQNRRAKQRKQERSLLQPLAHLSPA
Test [17] deals with PROP1 (Homo sapiens, UniProt O75360 56-141, F88S).
PROP1 (Homo sapiens, UniProt O75360 56-141, F88S), sequence (O75360 56-141 F88S): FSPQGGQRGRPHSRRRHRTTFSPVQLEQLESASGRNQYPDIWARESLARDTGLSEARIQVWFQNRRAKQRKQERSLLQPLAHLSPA
For test [18], the target named is HOXA2 (Homo sapiens, UniProt O43364 129-215, Y150S).
HOXA2 (Homo sapiens, UniProt O43364 129-215, Y150S), sequence (O43364 129-215 Y150S): as the sequence (O43364 129-215 R185T) above, with Y22S, T57R counted along it
Test [19] concerns the target HOXA2 (Homo sapiens, UniProt O43364 129-215).

HOXC10 (Homo sapiens, UniProt Q9NYD6 254-340, K271E), sequence (Q9NYD6 254-340 K271E): as the sequence (Q9NYD6 254-340) above, with K18E counted along it
HOXA7 (Homo sapiens, UniProt P31268 116-202, W177C), sequence (P31268 116-202 W177C): as the sequence (P31268 116-202) above, with W62C counted along it
CRX, sequence (O43186 26-111 R41L): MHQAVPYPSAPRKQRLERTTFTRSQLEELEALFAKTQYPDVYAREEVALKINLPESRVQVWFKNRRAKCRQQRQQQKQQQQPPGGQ
HOXC9, sequence (P31274 178-260 R222W): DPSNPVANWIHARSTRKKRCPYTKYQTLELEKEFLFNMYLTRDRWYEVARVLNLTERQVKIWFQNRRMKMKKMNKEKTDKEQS
PRRX1, sequence (P54821 80-166 F113S): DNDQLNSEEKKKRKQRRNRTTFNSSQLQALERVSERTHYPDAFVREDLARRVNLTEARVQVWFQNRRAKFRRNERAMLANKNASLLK
HOXA2 (Homo sapiens, UniProt O43364 129-215), sequence (O43364 129-215): as the sequence (O43364 129-215 R185T) above, with T57R counted along it
PROP1 (Homo sapiens, UniProt O75360 56-141), sequence (O75360 56-141): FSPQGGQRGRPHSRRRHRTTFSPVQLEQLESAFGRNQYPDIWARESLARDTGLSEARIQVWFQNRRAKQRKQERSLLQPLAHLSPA

With GTACTTTA, in the test with NKX2-4, the binding signal is 12.8 upbm affinity estimate (log intensity, higher = more binding, comparable within an allelic series).

Take CAAAGCGG: the binding signal with HOXA7 [1] was 8.47 upbm affinity estimate (log intensity, higher = more binding, comparable within an allelic series); in the test with HOXA7 [2] it was 8.45 upbm affinity estimate (log intensity, higher = more binding, comparable within an allelic series).

With CCAGGTCG, the binding signal in the test with HOXA7 [1] was 8.48 upbm affinity estimate (log intensity, higher = more binding, comparable within an allelic series); with HOXA7 [2] it was 8.45 upbm affinity estimate (log intensity, higher = more binding, comparable within an allelic series).

Regarding GCACTTTA, the binding signal in the test with NKX2-4 is 12.8 upbm affinity estimate (log intensity, higher = more binding, comparable within an allelic series); with NKX2-6 [3] it was 11.7 upbm affinity estimate (log intensity, higher = more binding, comparable within an allelic series); with NKX2-6 [4] it was 10.7 upbm affinity estimate (log intensity, higher = more binding, comparable within an allelic series); with NKX3-2 [5], 12.5 upbm affinity estimate (log intensity, higher = more binding, comparable within an allelic series); with NKX3-2 [6] it was 12.6 upbm affinity estimate (log intensity, higher = more binding, comparable within an allelic series).

As to AAATGGTA, in the test with HOXC10 [7], the binding signal was 10.9 upbm affinity estimate (log intensity, higher = more binding, comparable within an allelic series).

For the sequence CTCATTTA, the binding signal is 9.93 upbm affinity estimate (log intensity, higher = more binding, comparable within an allelic series) with HOXA7 [1] and 8.72 upbm affinity estimate (log intensity, higher = more binding, comparable within an allelic series) in the test with HOXA7 [2].

For the sequence CGGGTGCC, the binding signal was 8.6 upbm affinity estimate (log intensity, higher = more binding, comparable within an allelic series) with HOXA7 [1] and 8.41 upbm affinity estimate (log intensity, higher = more binding, comparable within an allelic series) in the test with HOXA7 [2].

As for ACCAATAC, the binding signal in the test with HOXC10 [7] was 10.6 upbm affinity estimate (log intensity, higher = more binding, comparable within an allelic series).

Consider TTACACAA, for which the binding signal with HOXC10 [7] was 10.5 upbm affinity estimate (log intensity, higher = more binding, comparable within an allelic series).

For the sequence CGTCCACC, the binding signal was 8.57 upbm affinity estimate (log intensity, higher = more binding, comparable within an allelic series) in the test with HOXA7 [1] and 8.48 upbm affinity estimate (log intensity, higher = more binding, comparable within an allelic series) with HOXA7 [2].

Consider CTTCTAGA, for which the binding signal with HOXA7 [1] is 8.36 upbm affinity estimate (log intensity, higher = more binding, comparable within an allelic series); with HOXA7 [2], 8.5 upbm affinity estimate (log intensity, higher = more binding, comparable within an allelic series).

In the case of ACTGAAGG, the binding signal is 8.48 upbm affinity estimate (log intensity, higher = more binding, comparable within an allelic series) with HOXA7 [1] and 8.52 upbm affinity estimate (log intensity, higher = more binding, comparable within an allelic series) with HOXA7 [2].

On to GACAGTAA, for which, in the test with HOXC10 [7], the binding signal is 11 upbm affinity estimate (log intensity, higher = more binding, comparable within an allelic series).

For TAATACGA, the binding signal with HOXC10 [7] is 11 upbm affinity estimate (log intensity, higher = more binding, comparable within an allelic series); with PAX4 [8] it was 11.6 upbm affinity estimate (log intensity, higher = more binding, comparable within an allelic series); with PAX4 [9] it was 10.9 upbm affinity estimate (log intensity, higher = more binding, comparable within an allelic series); in the test with CRX, 10.4 upbm affinity estimate (log intensity, higher = more binding, comparable within an allelic series).

For AGATGTTA, in the test with HOXC10 [7], the binding signal is 10.8 upbm affinity estimate (log intensity, higher = more binding, comparable within an allelic series).

Consider CTGGTGGC, for which the binding signal was 9.99 upbm affinity estimate (log intensity, higher = more binding, comparable within an allelic series) in the test with HOXC10 [7]; 7.93 upbm affinity estimate (log intensity, higher = more binding, comparable within an allelic series) with ALX4 [10]; 8.14 upbm affinity estimate (log intensity, higher = more binding, comparable within an allelic series) in the test with ALX4 [11]; 10.1 upbm affinity estimate (log intensity, higher = more binding, comparable within an allelic series) with HOXC10 [12].

Take CTGCCCCC: the binding signal with HOXC10 [7] is 9.96 upbm affinity estimate (log intensity, higher = more binding, comparable within an allelic series); in the test with HOXA2 [13] it was 6.91 upbm affinity estimate (log intensity, higher = more binding, comparable within an allelic series); with HOXA2 [14], 9.95 upbm affinity estimate (log intensity, higher = more binding, comparable within an allelic series); with HOXC10 [12] it was 9.97 upbm affinity estimate (log intensity, higher = more binding, comparable within an allelic series); with PROP1 [15] it was 6.68 upbm affinity estimate (log intensity, higher = more binding, comparable within an allelic series); in the test with PROP1 [16] it was 6.59 upbm affinity estimate (log intensity, higher = more binding, comparable within an allelic series). Also, the binding signal was 6.14 upbm affinity estimate (log intensity, higher = more binding, comparable within an allelic series) with PROP1 [17]; 10.3 upbm affinity estimate (log intensity, higher = more binding, comparable within an allelic series) in the test with HOXA2 [18]; 7.21 upbm affinity estimate (log intensity, higher = more binding, comparable within an allelic series) with HOXA2 [19].

As to TTAATAAA, the binding signal in the test with HOXC10 [7] is 12.2 upbm affinity estimate (log intensity, higher = more binding, comparable within an allelic series); with PRRX1, 11 upbm affinity estimate (log intensity, higher = more binding, comparable within an allelic series); with HOXC10 [12], 11.5 upbm affinity estimate (log intensity, higher = more binding, comparable within an allelic series); with HOXC9 it was 11.2 upbm affinity estimate (log intensity, higher = more binding, comparable within an allelic series).

In the case of TATGCGCA, the binding signal with HOXC10 [7] was 10.8 upbm affinity estimate (log intensity, higher = more binding, comparable within an allelic series).
